This assay in a line: qHTS drug screen for cell cycle checkpoint inhibitors in PARPi-resistant BRCA-mutant ovarian cancer cell lines. (AID 1963452). The following applies: PEO1/OlaR viability, CellTiter-Glo luminescence, 96 h, stronger effect = lower value. In outline:
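PEO1, PEO4 and PEO1/OlaR ovarian cancer cells, 600 per well, exposed 96 h at 37C to a dilution series. Viability read by CellTiter-Glo luminescence, normalized to DMSO and empty wells; activity summarized as Z-AUC.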
For orientation: qHTS replaces the single test concentration by a dilution series.

The mark [1] stands for this setting: measured here: PEO1 parental Z-AUC.

Activity calls are given as the source filed them. The call rests on the fitted dose curve.

Take `COCCOC(=O)C1=C(C)NC2=C(C(=O)CC(c3ccccc3OC)C2)C1c1cccc(O)c1` (centres undefined): the Z-AUC was -0.198 (inactive). Besides, the Z-AUC under setting [1] amounted to 0.425. For the same compound, the Z-AUC (measured here: PEO4 Z-AUC) came to 0.517.
For the compound `O=c1cc(-c2ccccc2)oc2cc(O)c(O)c(O)c12`, the Z-AUC is 0.741 (inactive). The Z-AUC under setting [1] is 0.629. For the same compound, the Z-AUC (measured here: PEO4 Z-AUC) was 0.577.
With `NC(=O)c1ccc2nc(-c3ccc(Oc4ccc(Cl)cc4)cc3)[nH]c2c1`, the Z-AUC was -1.56 (inactive). Under setting [1], the Z-AUC was -1.26. For the same compound, the Z-AUC (measured here: PEO4 Z-AUC) was -1.18.
The corresponding values for `COc1ccc2c(Oc3ccc(NC(=O)c4c(C)n(CC(C)(C)O)n(-c5ccccc5)c4=O)cc3F)ccnc2c1` are -0.152 (inactive), 0.199 and 0.0396.
The corresponding values for `CN[C@@H](C)C(=O)N[C@H]1CN(C(=O)CC(C)C)CC[C@H]2CC[C@@H](C(=O)NC(c3ccccc3)c3ccccc3)N2C1=O` are 0.77 (inactive), 0.371 and -0.22.
The corresponding values for `Cc1cccc(Nc2nc(-c3ccncc3)cs2)c1` are 0.772 (inactive), 0.626 and 0.437.
With `O=C(CCCCCCC(=O)Nc1ccccc1)NO`, the Z-AUC is -0.11 (inactive). Also, under setting [1], the Z-AUC is -0.486. In addition, the Z-AUC (measured here: PEO4 Z-AUC) is -0.541.
For `Cc1ccc(/C=N/NC(=O)c2ccccc2Oc2ccccc2)o1`, in that order: 0.785 (inactive), 0.523 and 0.656.
Regarding `CO[C@@H](C(=O)N1Cc2[nH]nc(NC(=O)c3ccc(N4CCN(C)CC4)cc3)c2C1)c1ccccc1`, the Z-AUC is -0.0482 (inactive). Besides, under setting [1], the Z-AUC was 0.272. The Z-AUC (measured here: PEO4 Z-AUC) was -0.117.
The corresponding values for `COc1ccc(C2CC(c3ccccc3)=NN2c2ccc(S(N)(=O)=O)cc2)cc1` (centres undefined) are -0.424 (inactive), -0.864 and -0.548.
For the compound `CC(=O)Oc1cc2c(s1)CCN(C(C(=O)C1CC1)c1ccccc1F)C2` (centres undefined), the Z-AUC is 0.888 (inactive). Besides, under setting [1], the Z-AUC turned out to be 0.469. For the same compound, the Z-AUC (measured here: PEO4 Z-AUC) came out at 0.814.
Consider `O=C(Nc1ccccc1Br)N[C@@H]1CCN(c2ccc(C(F)(F)F)cn2)C1`, for which the Z-AUC was -0.871 (inactive). Besides, the Z-AUC under setting [1] was determined as 0.714. For the same compound, for the setting “measured here: PEO4 Z-AUC”, the Z-AUC stood at 0.446.
Take `CCCCCNC(=O)N1CCC(CN(Cc2ccc(Cl)cc2)Cc2ccc([N+](=O)[O-])s2)C1` (centres undefined): the Z-AUC was -0.865 (inactive). For the same compound, the Z-AUC under setting [1] is 0.128. The Z-AUC (measured here: PEO4 Z-AUC) is -0.734.
For `COc1cccc(-c2cc(=O)c3ccccc3o2)c1N`, in that order: -0.672 (inactive), -0.47 and -0.869.
Take `CCOC(CN1C(=O)[C@](CC(=O)Nc2ccc(C)cc2)(NC(=O)Nc2ccc(C)cc2)c2ccccc21)OCC`: the Z-AUC was 1.21 (inactive). Moreover, the Z-AUC under setting [1] is 1.06. For the same compound, the Z-AUC (measured here: PEO4 Z-AUC) came to 1.28.
Regarding `NS(=O)(=O)c1cccc2c1C(=O)c1cccc(O)c1C2=O`, the Z-AUC was -1.32 (inactive). In addition, the Z-AUC under setting [1] is -1.19. Besides, the Z-AUC (measured here: PEO4 Z-AUC) is -1.74.
For `Cc1nc(N)sc1-c1ccnc(Nc2ccc(N3CCOCC3)cc2)n1`, the Z-AUC was -0.158 (inactive). Besides, the Z-AUC under setting [1] was -0.029. The Z-AUC (measured here: PEO4 Z-AUC) is -0.545.
For the compound `COc1cc2ncnc(-n3nc(-c4ccccn4)nc3N)c2cc1OC`, the Z-AUC was -0.168 (inactive). For the same compound, under setting [1], the Z-AUC is 0.627. In addition, the Z-AUC (measured here: PEO4 Z-AUC) amounted to 0.697.
For `C[C@]12CCC3c4ccc(O)cc4CCC3C1CCC2=O` (some centres undefined), in that order: 1.36 (inactive), 0.945 and 1.78.
On to `CCS(=O)(=O)N1CC(CC#N)(n2cc(-c3ncnc4[nH]ccc34)cn2)C1`, for which the Z-AUC is 0.685 (inactive). The Z-AUC under setting [1] stood at 0.902. Besides, the Z-AUC (measured here: PEO4 Z-AUC) came to 0.44.
The corresponding values for `CC(C(=O)O)c1ccc(-c2ccccc2)c(F)c1` (centres undefined) are 0.668 (inactive), 0.939 and 1.4.
For the compound `Cc1ccc(F)c(NC(=O)Nc2ccc(-c3cccc4[nH]nc(N)c34)cc2)c1`, the Z-AUC is 1.25 (inactive). Besides, the Z-AUC under setting [1] came to 1.09. For the same compound, the Z-AUC (measured here: PEO4 Z-AUC) turned out to be 1.16.
`CCOC(=O)C1=C(N)Oc2ccc(Br)cc2C1C(C#N)C(=O)OCC` (centres undefined): the Z-AUC is 1.64 (inactive). Moreover, the Z-AUC under setting [1] was 1.22. Also, where the note is “measured here: PEO4 Z-AUC”, the Z-AUC was found to be 1.22.
As for `O=C1c2ccccc2-[n+]2ccc3c([nH]c4ccccc43)c21`, the Z-AUC was -1.18 (inactive). Moreover, under setting [1], the Z-AUC is -1.75. Moreover, the Z-AUC (measured here: PEO4 Z-AUC) is -2.31.
The corresponding values for `COC(=O)[C@@H]1[C@H]2C[C@H]3c4[nH]c5ccccc5c4CCN3C[C@@H]2CC[C@@H]1O` are 0.808 (inactive), 0.498 and 0.659.
For `Oc1ccc(C2=Cc3ccc(O)cc3OC2)cc1`, in that order: -0.664 (inactive), -0.782 and -0.812.
For `CC(C)n1cnc2c(NCCCCCCNC(=O)OC(C)(C)C)nc(NCCO)nc21`, in that order: 0.728 (inactive), 0.841 and 1.56.
As for `c1cc(-c2sc(-c3ccncc3)c(-c3ccncc3)c2-c2ccncc2)ccn1`, the Z-AUC is 1.76 (inactive). The Z-AUC under setting [1] turned out to be 1.54. Besides, the Z-AUC (measured here: PEO4 Z-AUC) was determined as 1.03.
For `CS(=O)c1ccc(-c2nc(-c3ccc(F)cc3)c(-c3ccncc3)[nH]2)cc1` (centres undefined), in that order: 0.509 (inactive), 0.495 and 0.786.
The corresponding values for `NC(CO)(CO)CCc1ccc(Sc2cccc(OCc3ccccc3)c2)cc1Cl` are 0.362 (inactive), -0.197 and -0.274.
Take `N#CC1(c2ccc(NC(=O)c3cccnc3NCc3ccncc3)cc2)CCCC1`: the Z-AUC is 1.21 (inactive). Also, under setting [1], the Z-AUC was 1.37. Besides, for the setting “measured here: PEO4 Z-AUC”, the Z-AUC amounted to 1.27.
In the case of `Nc1ncnc2c1nc(Cl)n2[C@@H]1O[C@H](CO)[C@@H](O)[C@@H]1O`, the Z-AUC was 0.764 (inactive). The Z-AUC under setting [1] was -0.225. The Z-AUC (measured here: PEO4 Z-AUC) was -0.377.
`CC1(C)Cc2c(sc(NC(=S)NC(=O)c3ccccc3)c2C(=O)O)CO1`: the Z-AUC was -0.088 (inactive). The Z-AUC under setting [1] was -0.241. In addition, the Z-AUC (measured here: PEO4 Z-AUC) came out at 0.00999.

For the origin of these results see PubChem BioAssay (NCATS).
